Most compounds without a hit are left out; they make up all but 2.7% or so of the library.
GLP1R cytotox: cytotoxicity counter-screen for GLP-1 receptor inverse agonists | AID 624418 | Potency, µM (highest dose often 38.3 µM), usual class: inhibitors | HEK293 cAMP-luciferase reporter cells, luminescence, 24 h | 0.13% of 410,000 active;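 further: loss of luciferase light is scored as toxicity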
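Compound-treated cells are incubated 24 hr at 37 deg C under 5% CO2 after a 12 hour attachment period, then luciferase detection reagent is added and luminescence is measured following 12 min at room temperature; lowered signal indicates toxicity.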
GLP-1R agonist: GLP-1 receptor (human) agonism | 0.007% of 380,000 active | HEK293 GLP-1R CRE-luciferase, luminescence, 4-6 h; cells express a hypersensitive GLP-1R form | AID 624172 | Potency, µM (highest dose often 45.6 µM), hits mostly activators
Target sequence (P43220 whole entry, looked up): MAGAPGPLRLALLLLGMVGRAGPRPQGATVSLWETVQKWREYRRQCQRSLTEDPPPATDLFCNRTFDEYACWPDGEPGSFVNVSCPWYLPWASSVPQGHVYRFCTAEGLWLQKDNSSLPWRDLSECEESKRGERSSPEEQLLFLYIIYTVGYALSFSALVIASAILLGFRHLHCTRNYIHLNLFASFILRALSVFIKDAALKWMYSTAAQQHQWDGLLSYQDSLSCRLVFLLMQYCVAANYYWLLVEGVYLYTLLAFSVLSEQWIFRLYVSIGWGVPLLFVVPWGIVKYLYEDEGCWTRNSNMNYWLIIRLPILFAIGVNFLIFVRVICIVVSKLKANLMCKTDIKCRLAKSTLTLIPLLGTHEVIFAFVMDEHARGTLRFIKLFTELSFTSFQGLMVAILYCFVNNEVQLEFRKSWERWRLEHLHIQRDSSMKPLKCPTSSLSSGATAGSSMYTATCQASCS
GLP1R inv ag: inverse agonists of human GLP-1 receptor; Potency, µM (highest dose often 38.3 µM), most hits filed as inhibitors; 1.6% of 410,000 active; HEK293 GLP-1R CRE-luciferase, luminescence, 24 h; GLP-1R form is constitutively active; further: nearly all actives have a fitted effect of over 55% in size
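Inverse agonism was detected as reduced cAMP-driven luciferase luminescence after 24 h compound treatment. The cells were HEK293 clones expressing constitutively active human GLP-1R with the reporter. Reporter-only and GPR119 cell lines served as counterscreen controls.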
a7 integrin act: activators of alpha7 integrin expression for muscular dystrophy. alpha7betagal myoblasts, beta-gal FDG fluorescence, 48 h. Potency, µM (doses to about 38.3 µM), usual class: activators. 0.064% of 350,000 active; further: nearly all actives have a fitted effect of over 60% in size
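alpha7betagal+/- myoblasts (passage 13, 250/well) treated 48 h at 37C with compounds at 1:260 dilution of DMSO stock. Lysed, then beta-galactosidase activity read as FDG fluorescence (ex 480/em 540) after 30 min, with pre-read for autofluorescence.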
BRCA1 expr up: BRCA1 expression activation; MCF7-BRCA1-FFLuc reporter, luminescence, 48 h; response scale: scaled: vehicle 0%, 10 µM genistein 100%; Potency, µM (top dose mostly 46.1 µM), hits mostly activators; 1.1% of 380,000 active; further: nearly all actives have a fitted effect of over 80% in size
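MCF7 cells carrying a BRCA1-firefly luciferase reporter (2000 cells/well, phenol-red free MEM) were attached for 2 h at 37 °C, then given compounds for 48 h. Luminescence was read 15 min after luciferase reagent; activity normalized to genistein (10 microM) and DMSO.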
Large screens that a line does not name were inactive. The call rests on the fitted dose curve; in most records, active means well fitted curve in the direction sought with a large enough effect; inconclusive means small, poorly fitted or top-dose-only effect, or another doubt; inactive means no such curve, though single readings can be large; an effect the other way counts as inactive or inconclusive.

CCN(CC)C(=O)c1sc(NC(=O)c2ccncc2)c(C(=O)OC)c1C	none
COc1ccc(Cl)cc1NC(=O)CN1CCc2ccccc21	GLP1R inv ag 10µM
C=CCNC(=S)N/N=C/c1ccc(C(C)(C)C)cc1	GLP1R cytotox inconclusive, GLP1R inv ag 3.5µM
CC(C)c1ccc(NC(=O)C(c2ccc3c(c2)OCO3)N2CCCCC2)cc1 (configuration not stated)	GLP1R inv ag 4µM
CC(C)NC(=O)N1CC(c2ccccc2)C(c2ccc(Cl)cc2)=N1 (configuration not stated)	GLP1R inv ag 4µM
Cc1n[nH]c(=O)n1-c1ccc(OCc2ccccc2)cc1	BRCA1 expr up 5.62µM
CC(C)N(C(=O)c1nn(C)c2c1CSc1ccccc1-2)C1CCCCC1	GLP1R inv ag 10µM
C(=N\n1cnnc1)/c1ccc(OCc2cccc3ccccc23)cc1	none
CCCCCC(=O)N1C[C@@H](O)[C@H](n2cc(COC(=O)c3ccccc3)nn2)C[C@@H]1c1ccc(C)cc1	none
Cc1cc(C)c(S(=O)(=O)Nc2ccc3c4c(cccc24)CC3)c(C)c1	GLP1R inv ag 4.5µM
Cc1cccc2sc(N(CCCN(C)C)C(=O)CN3C(=O)c4ccccc4C3=O)nc12	GLP1R cytotox inconclusive
CC1(C)CC(=O)C=C(c2ccc(-c3ccccc3)cc2)C1	BRCA1 expr up 10µM
CC1c2[nH]c3ccccc3c2CCN1C(=O)Nc1ccccc1 (configuration not stated)	GLP1R inv ag inconclusive
C=CCc1ccccc1OCC(O)CN1CCN(c2ccccc2F)CC1 (configuration not stated)	GLP1R inv ag 10µM
CCOC(=O)c1cnc(-n2nc(C)cc2C)nc1NCc1ccc2c(c1)OCO2	GLP1R cytotox inconclusive, GLP1R inv ag 3.55µM
Cc1ccccc1-c1nnc(CN2CCN(c3cc(Cl)ccc3C)CC2)o1	GLP1R inv ag inconclusive (no result: GLP-1R agonist, a7 integrin act, BRCA1 expr up)
CC1=NN(C(=O)COc2ccccc2C)C(O)(c2ccc(Cl)cc2)C1 (configuration not stated)	GLP1R cytotox inconclusive, GLP1R inv ag 10µM
Cn1c(=O)n(CCOc2ccccc2Cl)c2ccccc21	BRCA1 expr up 5µM
COc1ccc(-c2noc(CSCC(=O)Nc3cc(OC)c(OC)c(OC)c3)n2)cc1OC	none (no result: GLP-1R agonist, a7 integrin act, BRCA1 expr up)
CSc1nc2sc3c(c2c(=O)n1-c1ccccc1C)CCCC3	GLP1R inv ag 4.5µM (no result: GLP-1R agonist, a7 integrin act, BRCA1 expr up)
COc1ccc(CNC(=O)CCc2c(C)nn(-c3ccc(N4CCOCC4)nn3)c2C)cc1	none (no result: GLP-1R agonist, a7 integrin act)
O=C(Nc1ccc(F)cc1F)c1noc2c1CCc1ccccc1-2	none (no result: GLP-1R agonist, a7 integrin act, BRCA1 expr up)
CC1CCC(NC(=O)c2ccc3nc[nH]c3c2)CC1 (configuration not stated)	BRCA1 expr up 11.2µM
CCCOC(=O)/C(=C\C=C\c1ccccc1)NC(=O)c1ccccc1	GLP1R inv ag 2.5µM
CC(C)(C)C1CCc2c(sc3nc(-c4cc5cc(Cl)ccc5oc4=O)[nH]c(=O)c23)C1 (configuration not stated)	none (no result: GLP-1R agonist, a7 integrin act, BRCA1 expr up)
CCOc1ccccc1NC(=O)CN1C(=O)COc2ccc(S(=O)(=O)NC3CCCC3)cc21	none (no result: GLP-1R agonist, a7 integrin act, BRCA1 expr up)
O=C(NN=Cc1ccc2c(c1)OCO2)C1CC1	BRCA1 expr up 7.1µM
C[C@@H](CO)NC(=O)c1ccc2c3n(nc2c1)-c1ccccc1CO3	GLP1R inv ag 3.5µM, BRCA1 expr up inconclusive
O=C(C1CCN(Cc2cc(Cl)ccc2O)CC1)N1CCN(Cc2ccccc2)CC1	GLP1R inv ag 7.1µM
COc1ccc(C(=O)/C=C(\C)Nc2ccc3c(c2)OCO3)cc1	BRCA1 expr up inconclusive
OC(C[n+]1ccccc1Cl)c1ccccc1 (configuration not stated)	none (no result: GLP1R cytotox, GLP-1R agonist, GLP1R inv ag, a7 integrin act)
Cc1ccccc1OCCNc1cc(N2CC(C)NC(C)C2)ccc1[N+](=O)[O-] (configuration not stated)	GLP1R cytotox inconclusive, GLP1R inv ag 7.9µM
O=C(c1ccccc1)c1ccccc1C(=O)c1ccccc1	GLP1R inv ag 8.9µM
Cc1ccc2c(=O)c(C(=O)NCc3cccs3)c[nH]c2c1	BRCA1 expr up 11.2µM
CCn1cc2nc(SCc3ccc(F)cc3)n(CCc3ccccc3)c(=O)c2n1	GLP1R inv ag 7.9µM (no result: GLP-1R agonist, a7 integrin act)
CCOC(=O)C1Nc2ccccc2C2C(O)C(O)CC12 (configuration not stated)	GLP1R cytotox 7.08µM
CCCn1c(SCc2nc(-c3ccc(OC)c(OC)c3)no2)nnc1-c1ccccc1	none (no result: GLP-1R agonist, a7 integrin act)
C=CCNC(=S)NN(c1ccccc1)c1ccccc1	GLP1R cytotox inconclusive
CN[C@H]1C[C@H]2c3[nH]c4ccc(-c5ccc(OC)cc5)cc4c3CCN2C(=O)[C@H]1[C@H](C)O	GLP1R cytotox inconclusive, GLP1R inv ag 5.6µM
Cc1ccc(NC(=O)Nc2ccc3c(c2)nnn3C)cc1C	BRCA1 expr up 2.8µM
CCN1C(=O)C(=O)N(CC(=O)c2cc(C)n(C3CC3)c2C)C1=O	BRCA1 expr up inconclusive
Cc1ccc(O)c(-c2cc(-c3ccccc3C)[nH]n2)c1	GLP1R cytotox inconclusive, GLP1R inv ag 5.6µM
CCOC(=O)c1cc(S(=O)(=O)Nc2cc(C)c(Cl)cc2OC)[nH]n1	none (no result: a7 integrin act)
O=C(Nc1ccc(C(=O)O)cc1)/C(=C\C=C\c1ccccc1)NC(=O)c1ccccc1Br	BRCA1 expr up 10µM
Cc1ccc(N2C(=O)N(CC(=O)Nc3ccc(F)c(F)c3)C(=O)C2C)cc1 (configuration not stated)	GLP1R inv ag inconclusive
COc1ccc(O)c(-c2c(-c3ccc(Cl)cc3)n[nH]c2C)c1	GLP1R inv ag 10µM
Cc1ccc(Cn2ncc3c(N4CCN(c5ccccc5C)CC4)ncnc32)cc1	GLP1R inv ag 3.55µM
c1ccc(CCSc2nccn2-c2ccccc2)cc1	GLP1R inv ag inconclusive, BRCA1 expr up inconclusive
Cc1c(C(=O)O)oc2c(F)cccc12	none
Cc1ccc2nc(-c3ccc(NC(=S)NC(=O)C(C)C)cc3)sc2c1	none
COc1ccc(Nc2nc3ccccc3n2C)cc1	BRCA1 expr up 5.62µM
COc1ccc(-c2noc(N3CCC(C(=O)Nc4ccc(C)c(F)c4)CC3)n2)cc1OC	none (no result: GLP-1R agonist, a7 integrin act, BRCA1 expr up)
COc1ccc(NC(=O)CSC2=Nc3ccccc3C3=NC(Cc4ccccc4)C(=O)N23)cc1Cl (configuration not stated)	none (no result: GLP-1R agonist, a7 integrin act, BRCA1 expr up)
O=[N+]([O-])c1ccc(S(=O)(=O)c2ccccc2)nc1	GLP1R inv ag inconclusive
O=[N+]([O-])c1ccccc1OCCCn1cnc2ccccc21	BRCA1 expr up 2µM
CN(C)S(=O)(=O)N1CCC(Oc2cccc(C(=O)NCCC3=CCCCC3)c2)CC1	GLP1R inv ag 10µM
Oc1c(C=Nc2ccccc2)sc(=S)n1Cc1ccccc1	none
O=C(CNc1ccc2c(c1)OCO2)N/N=C\c1cn(Cc2ccccc2)c2ccccc12	GLP1R inv ag 2.8µM
CC(C)c1ccc(NC(=O)CSC2=Nc3ccccc3C3=NC(CCC(=O)NC4CCCCC4)C(=O)N23)cc1 (configuration not stated)	none (no result: GLP-1R agonist, a7 integrin act, BRCA1 expr up)

Source: PubChem (National Center for Advancing Translational Sciences (NCATS))
